From PubChem BioAssay
Compounds with a hit are over-represented: about 0.45% of the library has one in this group of screens.
EPAC2 ag = EPAC2 (human) agonism. Q8WZA2. EPAC2 activation, biochemical qHTS; response scale: 100% = 6.5 mM cAMP response. Potency, µM (doses to about 154 µM), usual class: activators. 360,000 compounds, 0.079% hits. AID 720711; further: nearly all actives have a fitted effect of over 50% in size
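Each well held 100 nM EPAC2, 250 nM RAP1B-BODIPY-GDP and 50 uM GDP. Fluorescence, read at 5-min intervals to 30 min, was referenced to a 6.5 mM cAMP positive control.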
EPAC1 agonist = activates human EPAC1 exchange factor | O95398 | EPAC1 agonist qHTS, biochemical assay; response scale: 100% = response to 6.5 mM cAMP | Potency, µM (top dose mostly 154 µM), actives largely listed as activators | 360,000 compounds, 0.073% hits; further: nearly all actives have a fitted effect of over 60% in size
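Fluorescent GDP-exchange assay: 100 nM EPAC1 with 250 nM Rap1B preloaded with BODIPY-GDP and 50 uM GDP; compounds tested as concentration series, 5 min at room temperature, then read every 5 min for 30 min (ex 480/em 540 nm); normalized to 6.5 mM cAMP.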
EPAC2 antagonist = antagonists of human EPAC2; Q8WZA2; EPAC2 GEF exchange of Rap1B-BODIPY-GDP, fluorescence; Potency, µM (titrated, usually from 114 µM), hits mostly inhibitors; 360,000 compounds, 0.18% hits; AID 720708; further: nearly all actives have a fitted effect of over 45% in size
USP1-UAF1 inh = inhibitors of human USP1/UAF1 deubiquitinase; recombinant USP1/UAF1, Ub-Rhodamine cleavage fluorescence; Potency, µM (top dose mostly 57.1 µM), most hits filed as inhibitors; 390,000 compounds, 0.23% hits; further: nearly all actives have a fitted effect of over 60% in size
Target sequence (O94782 whole entry, looked up): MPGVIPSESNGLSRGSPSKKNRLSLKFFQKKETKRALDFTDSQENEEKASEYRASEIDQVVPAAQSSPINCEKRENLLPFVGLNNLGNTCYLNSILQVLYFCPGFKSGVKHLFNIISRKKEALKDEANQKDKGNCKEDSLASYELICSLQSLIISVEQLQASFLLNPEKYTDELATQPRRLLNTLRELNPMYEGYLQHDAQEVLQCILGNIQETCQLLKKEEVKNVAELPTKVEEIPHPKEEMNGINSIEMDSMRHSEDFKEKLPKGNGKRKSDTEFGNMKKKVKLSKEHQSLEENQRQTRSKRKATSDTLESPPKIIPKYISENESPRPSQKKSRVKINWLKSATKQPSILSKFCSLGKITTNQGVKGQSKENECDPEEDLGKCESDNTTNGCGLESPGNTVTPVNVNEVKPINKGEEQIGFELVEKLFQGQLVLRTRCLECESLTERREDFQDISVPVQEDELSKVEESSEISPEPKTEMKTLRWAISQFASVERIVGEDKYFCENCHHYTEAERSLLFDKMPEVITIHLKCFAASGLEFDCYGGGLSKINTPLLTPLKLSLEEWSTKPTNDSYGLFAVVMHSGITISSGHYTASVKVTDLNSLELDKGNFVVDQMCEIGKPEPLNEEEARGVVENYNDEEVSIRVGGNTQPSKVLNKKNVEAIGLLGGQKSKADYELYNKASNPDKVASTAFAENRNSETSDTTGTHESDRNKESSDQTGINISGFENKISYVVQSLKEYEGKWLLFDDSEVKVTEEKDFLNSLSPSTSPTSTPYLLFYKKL
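High-throughput fluorogenic screen: 1nM USP1/UAF1 complex, Ub-Rho substrate 150nM final, 50mM HEPES pH 7.8 with 0.5mM EDTA, 0.1 mg/ml BSA, 1mM TCEP and 0.01% Tween-20.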
EPAC1 antag = blocks human EPAC1 exchange factor; O95398; EPAC1 GEF assay, Rap1b-BODIPY-GDP exchange fluorescence; 360,000 compounds, 0.14% hits; Potency, µM (highest dose often 115 µM), most hits filed as inhibitors; further: nearly all actives have a fitted effect of over 50% in size
Hits are given with their value; – = inactive; ? = inconclusive; · = not tested or not shown. The call rests on the fitted dose curve; in most records, active means well fitted curve in the direction sought with a large enough effect; inconclusive means small, poorly fitted or top-dose-only effect, or another doubt; inactive means no such curve, though single readings can be large; an effect the other way counts as inactive or inconclusive.

SMILES | EPAC2 ag | EPAC1 agonist | EPAC2 antagonist | USP1-UAF1 inh | EPAC1 antag
Cc1ccc(-c2cc3c(nn2)-c2ccccc2C3=O)cc1 | – | – | – | – | –
COc1ccc(N=Nc2ccc(N)nc2N)cc1 | – | – | – | – | –
COc1ccc(N2C(=O)c3ccccc3NC2c2ccc(OC)c(CSc3ccccn3)c2)cc1 (configuration not stated) | – | – | – | – | –
Cc1ccc2c(CC(=O)N(Cc3ccc(N(C)C)cc3)Cc3ccco3)coc2c1C | · | · | · | – | ·
Cn1c(-c2c(N)n(CCc3ccccc3)c3nc4ccccc4nc23)nc2ccccc21 | – | – | – | 28µM | –
CCN1/C(=C/c2ccc3cc(C)ccc3[n+]2CC)Sc2cc(C)c(C)cc21 | – | – | – | ? | ?
Cc1ccc(C(NC(=O)C(C)C)c2cc([N+](=O)[O-])c3cccnc3c2O)cc1 (configuration not stated) | – | – | – | ? | 50µM
CC(=O)c1ccc(N2C(=O)N(Cc3cccc(C(F)(F)F)c3)c3ccccc3S2(=O)=O)cc1 | · | · | · | – | ·
Cc1ccc(NC(=O)C2CCCN(c3nnc(C)c4c(C)n(-c5ccccc5)nc34)C2)c(Cl)c1 (configuration not stated) | · | · | · | – | ·
COc1ccccc1N1CCN(S(=O)(=O)c2c(C)sc3ncn(CC(=O)N(C)c4ccc(C(C)C)cc4)c(=O)c23)CC1 | · | · | · | – | ·
O=C1NC(=O)C2(N1)C(=O)c1cccc3cccc2c13 (configuration not stated) | ? | 112µM | – | 35.5µM | –
COc1ccc(N2CCN(C3C(=O)c4ccccc4N3C(C)=O)CC2)cc1 (configuration not stated) | · | · | · | – | ·
CCc1ccc2c(c1)NC(=O)C2(C)Cc1ccc(Cl)s1 (configuration not stated) | – | – | ? | · | –
CCOc1ccccc1CNCc1cccn1-c1nnc(N2CCN(c3ccccc3)CC2)s1 | · | · | · | – | ·
Cc1ccc(-c2nc3cccnc3s2)cc1NC(=O)Cc1ccccc1 | · | · | · | – | ·
COC(=O)c1ccc(NC(=O)CCn2c(=O)oc3ccccc32)cc1 | – | – | – | – | –
c1ccc2c3c([nH]c2c1)C(C1CCCCC1)N(Cc1ncc[nH]1)CC3 (configuration not stated) | – | – | – | – | –
Cc1ccc(C(=O)c2coc3ccc(O)c(Cl)c23)cc1 | – | – | ? | – | 20µM
COc1ccc(C2C(C(C)=O)=C(C)N=c3s/c(=C\c4cc(C)n(C)c4C)c(=O)n32)c(OC)c1 (configuration not stated) | ? | – | – | 18µM | –
N#CC1=C(N)SC(N)=C(C#N)C1c1cccc(Oc2ccccc2)c1 | – | – | 50.1µM | – | –
Oc1ccccc1/C=N/Nc1cc(N2CCCC2)nc(N2CCCC2)n1 | – | – | – | 25.1µM | –
Cc1ccc(O)c(C=Nc2cc(C)ccc2O)c1 | – | – | – | – | –
O=c1c2sccc2n(Cc2cc(=O)n3cc(Cl)ccc3n2)c(=O)n1-c1ccccc1 | · | · | · | – | ·
CC(C)Oc1ccc(CNS(=O)(=O)c2ccc3c(c2)C(C)(C)C(=O)N3C)cc1 | · | · | · | – | ·
CCn1c(=O)cc(OCC(=O)N2CCN(c3ccc(C)cc3)C(C)C2)c2ccccc21 (configuration not stated) | · | · | · | – | ·
SMILES | EPAC2 ag | EPAC1 agonist | EPAC2 antagonist | USP1-UAF1 inh | EPAC1 antag
N#CC1=C(N)SC(N)=C(C#N)C1c1c(Cl)cccc1Cl | – | – | – | ? | –
CC(C)c1ccc(NC(=O)CN2C(=O)COc3ccc(S(=O)(=O)N4CCCCCC4)cc32)cc1 | · | · | · | – | ·
CC(C)(C)C(=O)[C@@H]1[C@@H]2C(=O)N(C3CCCCC3)C(=O)[C@@H]2[C@H]2c3ccccc3C=CN12 | – | – | – | 25.1µM | –
CCCCCCc1cc2cc(C(=O)NC)c(=N)oc2cc1O | 100µM | – | – | ? | –
O=C(O)c1ccc(N/N=C/c2ccc(-c3ccccc3Cl)o2)cc1 | – | – | 40µM | – | –
CCOc1ccc(C2C(C#N)=C(N)SC(N)=C2C#N)cc1OCC | – | – | – | 31.6µM | –
CSc1ccc(CCNC(=O)CCc2c(C)nc3c4cccnc4nn3c2C)cc1 | · | · | · | – | ·
Cc1ccc(NC(=O)CCC(=O)N2Cc3ccccc3Oc3ncccc32)cc1 | · | · | · | – | ·
S=c1[nH]nc(-c2cc(-c3ccccc3)n[nH]2)n1/N=C/c1ccc(Cl)c(Cl)c1 | – | 63µM | ? | – | 56µM
N#C/C(=C\N1CCN(Cc2ccc3c(c2)OCO3)CC1)c1nc2ccccc2s1 | – | – | – | 32µM | –
O=C(NCc1ccc(F)cc1)C1CCCN(c2ncnc3onc(-c4ccc(F)cc4)c23)C1 (configuration not stated) | · | · | · | – | ·
COCC(=O)Nc1ccc(S(=O)(=O)Nc2nccs2)cc1 | – | – | – | – | –
CC(C)CC1C(=O)N(Cc2cn(CCC3OCCO3)nn2)CCS(=O)(=O)N1Cc1ccc(-c2ccc(F)cc2)cc1 (configuration not stated) | – | – | 13µM | – | –
CCc1ccc(NC(=O)c2cc(=O)c3ccc(C)c(C)c3o2)cc1 | · | · | · | – | ·
CN1CC=C2C(C#N)=C(N)C(C#N)(C#N)C(c3ccsc3)C2C1 (configuration not stated) | ? | 63µM | – | – | ?
COc1ccccc1NC(=O)COC(=O)c1ccc([N+](=O)[O-])s1 | – | – | ? | 14µM | 11µM
Oc1sc(C=Nc2ccc(F)cc2)c2ccccc12 | – | – | – | 31.6µM | –
C1CCc2nc3c(nc2C1)CCCC3 | – | – | – | – | –
Cc1cccc(N(Cc2ccccc2)C(=O)CSC(C)C(=O)Nc2cc(C)on2)c1 (configuration not stated) | – | 112µM | – | – | –
CC1CCc2[nH]c3ccc(C(=O)N4CCCC(C(F)(F)F)C4)cc3c2C1 (configuration not stated) | – | 112µM | – | – | ?
CC(=O)N1N=C(c2ccccc2)OC1c1ccc([N+](=O)[O-])s1 (configuration not stated) | – | – | – | 25.1µM | –
Cc1ccc2oc(C(=O)N3CCCCCC3)c(C)c2c1 | – | – | 56µM | – | –
COc1ccc(C(=O)Nc2ccc(NC(=O)c3cccs3)cc2)cc1OC | · | · | · | 25µM | ·
O=S(=O)(c1cc(O)ccc1O)c1cccc2c(S(=O)(=O)c3cc(O)ccc3O)cccc12 | – | – | – | ? | 79µM
O=C(O)c1cc(Cl)ccc1-c1ccc(/C=C/c2cc(C(F)(F)F)[nH]c(=O)n2)o1 | 100µM | 89µM | – | 28µM | –
O=S(=O)(Nc1ccc(-c2ccc(N3CCCCC3)nn2)cc1)c1ccc(OC(F)(F)F)cc1 | · | · | · | – | ·
